# Out of some 330,000 compounds screened, about 4,200 (1.3%) were called active. Not shown: some 6% with an inconclusive outcome. The list comes from a sample in which actives are over-represented; it also holds similar structures and randomly drawn compounds. Values without a mark were called inactive. The call rests on the fitted dose curve; in most records, active means well fitted activation curve with a large enough effect; inconclusive means small, poorly fitted or top-dose-only effect; inactive means no such curve, though single readings can be large or run the other way.
# Test: qHTS screen for small molecules that induce genotoxicity in human embryonic kidney (HEK293T) cells expressing luciferase-tagged ELG1; further: nearly all actives have a fitted effect of over 60% in size; on activity change, positive = activation: % of control where 0% means no effect
# Conditions: HEK293T ELG1-luciferase reporter, luminescence, 16 h; series mostly up to 46 µM; activity change, positive = activation: at the top concentration
# How it was run: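 Reporter readout depends on ELG1 protein level, which increases with genetic stress. After 16 hr compound exposure at 37 °C, luciferase activity was quantified using ONE-Glo.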
# Potency means the concentration at half of the fitted maximal effect.
SMILES,"activity change, positive = activation",Potency
CCOc1ccc(Br)cc1S(=O)(=O)Nc1ccc(S(=O)(=O)Nc2cc(C)on2)cc1,0.63%,–
CCOC(=O)c1cc2cc(C)ccc2[nH]1,–,20.6 µM (active)
CC(=O)c1c(OCC(=O)N(C)C2CCCCC2)ccc2c(C)cc(=O)oc12,3.2%,–
Cc1nn(C)cc1/C=N/NC(=O)c1sc2ccccc2c1Cl,3.94%,–
O=C(CSc1ccc(-c2ccc(-n3cccn3)cc2)nn1)Nc1ccc([N+](=O)[O-])cc1,–,18.3 µM (active)
CC[C@@H](C)[C@@H]1CN([C@@H](C)CN2CCC[C@H]2CN2C(N)=NC[C@H]2C(C)C)C(=N)N1CCc1ccc(Cl)c(Cl)c1,1.26%,–
O=C(c1noc2c1CCCC2)N1CCc2ccccc2C1,–,20.6 µM (active)
CCOC(=O)[C@H]1[C@H]2COc3ccccc3[C@@H]2N2C(=O)CN(Cc3ccccc3)C(=O)[C@@]12C,0.713%,–
CNC(=O)c1ccc2nc(NC(C)=O)sc2c1,–,18.4 µM (active)
Cc1ccccc1NC(=O)NNC(=O)OC(C)(C)C,-0.874%,–
Cc1cc(NC(=O)CSCC(=O)NC(C)c2ccccc2)no1 (configuration not stated),1.08%,–
CCc1nc(Nc2ccc(NC(C)=O)cc2)c2oc3ccccc3c2n1,-0.226%,–
O=C(Nc1sc2c(c1C(=O)O)CCC2)c1ccccc1F,3.4%,–
O=C(CSc1nccn1-c1cccc(F)c1)NC1CCCC1,-1.66%,–
COc1ccc(Cl)cc1NC(=O)COC(=O)c1ccc(Br)o1,1.48%,–
Cc1cccc(C)c1-n1c(C)cc(/C=C2\C(=O)NN(c3ccccc3)C2=O)c1C,5.82%,–
O=C(Nc1cccnc1)c1noc2c1CCCCC2,–,2.31 µM (active)
COC(=O)c1ccc(CNC(=O)c2ccc3oc(C(C)C)nc3c2)cc1,–,20.6 µM (active)
COc1ccc(C(=O)Nc2ccccc2C(=O)N/N=C/c2ccc(O)c(OC)c2)cc1,-12.2%,–
CC(C)Cc1cc(C(=O)Nc2cc(Br)ccc2O)no1,–,8.2 µM (active)
COc1ccc(NC(=O)CS(=O)(=O)c2ccccc2)cc1,9.22%,–
CCN(C[C@H]1N[C@@](CC)(C(=O)OC)[C@H]2C(=O)N(Cc3ccccc3)C(=O)[C@@H]12)S(=O)(=O)c1ccccc1,-3.54%,–
Cc1noc(C)c1COc1ccc(C(=O)NCCOc2ccccc2)cc1,10.2%,–
COc1ccc(-n2nnnc2-c2nc3ccccc3s2)cc1,–,1.46 µM (active)
COc1ccc(-c2csc(-c3cccs3)n2)cc1OC,–,16.4 µM (active)
CCCn1nnc2sc3c(c2c1=O)CCC(C)C3 (configuration not stated),–,11.6 µM (active)

SMILES,"activity change, positive = activation",Potency
COc1cc(C=NNC(=O)c2cccnc2)ccc1OC(=O)c1ccccc1F,0.184%,–
C/C(=N\Nc1ccc(S(N)(=O)=O)cc1[N+](=O)[O-])c1cccs1,13.8%,–
CCOc1cccc(=O)c2c(C)n(CC3CCCO3)c(C)c12 (configuration not stated),4.51%,–
Cc1cccc(C)c1Nc1nnc(SCC(=O)NCCCN2CCCC2=O)s1,-2.8%,–
Cc1occc1C(=O)Nc1cccc(Cn2cccn2)c1,4.11%,–
O=C(Nc1cccc(S(=O)(=O)N2CCCCC2)c1)c1cncc(Br)c1,-7.13%,–
CCOC(=O)N1CCC(NC(=O)c2cnn3ccccc23)CC1,-1.21%,–
COc1cc(/C=N/Nc2nn3cnnc3c3ccccc23)cc(OC)c1OC,-0.781%,–
CC(=O)Oc1ccc2c(c1)C(=O)c1ccccc1C2=O,18.5%,–
COc1ccc2[nH]c3c(c2c1)CCN1C(=O)C(CC(=O)NCCc2ccccn2)C[C@H](C(=O)N2CCOCC2)[C@@]31C (some centres not stated),7.43%,–
CC(C)N(C(=O)[C@H]1C[C@H](CC(=O)NCCC2=CCCCC2)C(=O)N2CCc3c([nH]c4cc(CCC(=O)N(C)C)ccc34)[C@]12C)C(C)C,3.22%,–
COc1ccc(-c2[nH]nc(-c3ccccc3)c2-c2nc3ccccc3[nH]2)cc1,-0.244%,–
COc1ccc(S(=O)(=O)N2CCOCC2)cc1NC(=O)c1ccc(OCC(C)C)c(OC)c1,-1.88%,–
COc1cccc(C(=O)NCCSc2ccc(Br)cc2)c1,0.302%,–
CCC(CO)Oc1cc(NC(=O)c2ccc(Cl)cc2)c2ncn(C(C)C)c2c1 (configuration not stated),5%,–
COc1ccc(C2CC(c3cccs3)=Nc3ccccc3S2)cc1OC (configuration not stated),0.582%,–
COc1cc(OC)c2c(-c3cccc(-c4cccc(N)c4)c3)cc(=O)oc2c1,15.5%,–
CCN(C[C@H]1N[C@@](CC)(C(=O)OC)[C@H]2C(=O)N(C)C(=O)[C@@H]12)C(=O)Nc1ccc(F)cc1,3.56%,–
Cc1ccc(NC(=O)NC(=O)CSc2nnc(-c3ccc(OC(F)F)cc3)n2N)c(C)c1,3.7%,–
Cc1ccc(NC(=O)c2ccc(Cl)nc2)cc1S(=O)(=O)N1CCOCC1,-7.05%,–
CC(=O)c1ccc(S(=O)(=O)N2CCN(C(=O)/C=C/c3ccc4ccccc4n3)CC2)cc1,-6.07%,–
CCOc1ccccc1Nc1nnc(SCC(=O)NCC2CCCO2)s1 (configuration not stated),-2.62%,–
O=C(CSc1nc2ccccc2c(=O)n1-c1ccc(F)cc1)NC1CC1,4.22%,–
COc1ccccc1CNC(=O)c1ccc(Cl)c(S(=O)(=O)N2CCCC2)c1,-0.595%,–
O=C(CSc1ccc([N+](=O)[O-])cn1)Nc1ccc(N2CCOCC2)cc1,-1.03%,–
Cc1cc(C(=O)NNC(=O)c2ccccc2O)c(C)o1,0.664%,–

# Source: PubChem BioAssay AID504466 (National Center for Advancing Translational Sciences (NCATS), 2011)
